Test [1] is described as follows: reducers of endogenous Her2 protein level, primary screen, SKBR3 breast tumor cells, AlphaScreen, ATP viability (AID 461;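 active means Her2 level under about 52% in both replicate screens, with viability over 70% of control, limit read from the data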;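 on Her2 level: lower value means less Her2 protein in the cells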;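 on viability: percent of carrier control wells set as 100% viability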). As to conditions: 18-24 h, measured here: SKBR3 viability, ATP luminescence, at 10 µM.
The target of test [2] is Receptor tyrosine-protein kinase erbB-2 (Homo sapiens) (UniProt P04626). The description is as above. As to conditions: 18-24 h, at 10 µM, stronger effect = lower value.
Chain of Receptor tyrosine-protein kinase erbB-2 (Homo sapiens) (P04626 whole entry, looked up): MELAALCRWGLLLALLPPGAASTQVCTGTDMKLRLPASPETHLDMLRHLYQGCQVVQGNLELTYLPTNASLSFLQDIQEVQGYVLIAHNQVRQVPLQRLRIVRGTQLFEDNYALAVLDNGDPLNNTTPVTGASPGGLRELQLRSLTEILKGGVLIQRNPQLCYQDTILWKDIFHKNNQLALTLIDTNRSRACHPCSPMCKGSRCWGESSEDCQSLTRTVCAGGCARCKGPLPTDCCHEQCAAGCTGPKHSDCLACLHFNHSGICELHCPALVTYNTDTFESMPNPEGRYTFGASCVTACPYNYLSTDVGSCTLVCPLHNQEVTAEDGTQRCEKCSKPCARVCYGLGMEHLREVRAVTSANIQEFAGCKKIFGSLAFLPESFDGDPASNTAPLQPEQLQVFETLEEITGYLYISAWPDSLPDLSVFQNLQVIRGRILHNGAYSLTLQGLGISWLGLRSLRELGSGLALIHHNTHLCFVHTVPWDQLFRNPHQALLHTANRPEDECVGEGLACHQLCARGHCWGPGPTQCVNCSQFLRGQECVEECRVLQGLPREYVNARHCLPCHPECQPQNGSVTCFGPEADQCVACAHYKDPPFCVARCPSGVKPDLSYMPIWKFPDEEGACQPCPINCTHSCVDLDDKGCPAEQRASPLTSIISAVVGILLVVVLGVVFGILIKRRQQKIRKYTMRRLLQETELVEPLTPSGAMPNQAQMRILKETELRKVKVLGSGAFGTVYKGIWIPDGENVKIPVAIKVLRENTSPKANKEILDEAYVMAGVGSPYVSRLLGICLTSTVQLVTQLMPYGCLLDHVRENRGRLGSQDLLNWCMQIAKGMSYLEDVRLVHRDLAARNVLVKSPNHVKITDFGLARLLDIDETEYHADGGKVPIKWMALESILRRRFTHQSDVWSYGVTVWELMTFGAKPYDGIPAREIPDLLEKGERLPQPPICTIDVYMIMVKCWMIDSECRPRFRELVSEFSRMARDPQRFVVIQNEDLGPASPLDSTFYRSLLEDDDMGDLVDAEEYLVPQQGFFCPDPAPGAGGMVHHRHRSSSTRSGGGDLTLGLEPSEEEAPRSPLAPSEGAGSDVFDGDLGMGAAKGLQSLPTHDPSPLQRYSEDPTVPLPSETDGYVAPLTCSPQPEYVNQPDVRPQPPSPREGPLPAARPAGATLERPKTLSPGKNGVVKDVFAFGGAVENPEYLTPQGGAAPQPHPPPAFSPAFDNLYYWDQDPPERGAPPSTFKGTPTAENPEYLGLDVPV
Test [3] is described as follows: SK-BR-3 cell growth inhibitors, pilot screen, 24 h, human (AID 572;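 active means viability at or below 10% of carrier control in both of two separate runs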;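 further: compound exposure lasted between 18 and 24 h rather than exactly 24 h; 100% = carrier-treated control wells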). To be noted: SK-BR-3 viability, CellTiter-Glo luminescence, at 10 µM, stronger effect = lower value.
Test [4] is described as follows: HUVEC growth inhibition – cell-based, human, primary screen (AID 575;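 active means viability at or below 30% in both replicate assays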;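 further: 100% = median of untreated cell wells with 0.1% DMSO on each plate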). As to conditions: HUVEC proliferation, CellTiter-Glo luminescence, 72 h; at 10 µM; stronger effect = lower value.
Test [5] can be described thus: growth inhibitors of H69AR lung tumor, primary screen, human, duplicate replicates (AID 580;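 active means viability at or under a set limit in both replicates, limit being median viability minus 3 SD, cut at about 48% in these data, passing the limit was not always enough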;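 further: 100% = mean luminescence of untreated wells and 0% = no signal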). As to conditions: H69AR lung tumor cells viability, ATP luminescence, 72 h; at 10 µM; stronger effect = lower value.
Test [6] in a line: reversal of MRP1-mediated doxorubicin resistance, pilot screen, H69AR cells, doxorubicin co-treatment (AID 601;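 active means viability loss from added drug above about 55%, and viability with drug at most 40%, in both replicates, limit read from the data, passing the limit was not always enough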). As to conditions: CellTiter-Glo, 72 h, at 10 µM; for differential viability (reversal): stronger effect = higher value.
The nature of test [7]: 384-well plate pilot, post-Golgi transport modulator project, inhibition of yeast transport mutant growth (AID 636; in the data active means inhibition above about 31%). To be noted: absorbance 615 nm, about 18 h, stronger effect = higher value.
Test [8] is described as follows: growth suppression of yeast trafficking mutant, preliminary HTS, modulators of trafficking downstream of Golgi apparatus project, 1536-format plate, OD 615 nm (AID 637; in the data active means inhibition above about 30%). As to conditions: yeast transport mutant growth, absorbance 615 nm, 18 h; stronger effect = higher value.
Test [9] can be described thus: OD615 S. cerevisiae growth inhibition, permissive medium, pilot counter-assay, permissive growth control for S. cerevisiae lifespan shortening project (AID 705;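 active means growth inhibition above 25% in both replicates, a cutoff set 3 SD above the mean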). To be noted: OD615, 24 h, at 10 µM, stronger effect = higher value.
The nature of test [10]: Restrictive medium S. cerevisiae growth inhibition, OD615, pilot screen of yeast lifespan reduction project, restrictive growth control (AID 706;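 active means growth inhibition above a set limit, 3 SD over mean compound inhibition, in both replicates, cut at about 43% in these data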;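 further: modified DeaD lifespan yeast strain shifted to restrictive glucose medium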). To be noted: OD615, 48 h, at 10 µM, stronger effect = higher value.
Test [11] is described as follows: viability gain of MRP-1-high H69AR cells under doxorubicin, pilot screen, MRP-1 activator project, CellTiter-Glo, duplicate (AID 807;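 active means viability increase at or above a cutoff of the median across tested compounds plus 3 SD, cut at about 8.5% in these data, passing the limit was not always enough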;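 further: compound pretreatment 18-22 h then 72 h combined with doxorubicin; 0% = doxorubicin alone and 100% = vehicle without doxorubicin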). To be noted: H69AR viability with doxorubicin, CellTiter-Glo luminescence; at 10 µM; stronger effect = higher value.
The nature of test [12]: growth suppression of beta-catenin knockout HCT116, pilot screen, human colon tumor cells (AID 823;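 active means cell viability at or below a set limit in both duplicate runs, the limit being the all-compound median minus 4 SD, cut at about 23% in these data, passing the limit was not always enough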;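 further: 0% = wells killed by 20 µM Hyamine and 100% = untreated DMSO cell wells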). As to conditions: CellTiter-Glo, 60 h, at 10 µM, stronger effect = lower value.
Test [13] in a line: growth suppression of PTEN-deleted HCT116, pilot screen, cell-based, HCT116 clonal line, CellTiter-Glo (AID 824).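 Further: 0% = 20 µM Hyamine control and 100% = vehicle cell control.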 As to conditions: 60 h, at 10 µM, stronger effect = lower value.
The nature of test [14]: inhibitors of the yeast RAM network, pilot screen, dse1pr::URA3 reporter, 5-FOA selection (AID 869;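 active means inhibition over a set limit, the all-compound mean plus 3 SD, in both replicate runs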;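 further: 0% = DMSO wells with no growth and 100% = 10 µM 1-NA-PP1 with full growth; RAM network block rescues cells from 5-FOA so hits raise OD615 growth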). To be noted: S. cerevisiae dse1pr::URA3 5-FOA growth, OD615, 2 d; at 10 µM; stronger effect = higher value; strain carries analog-sensitive mutant Cbk1 kinase.
A short description of test [15]: RAM signaling pathway blockade in yeast – S. cerevisiae, Pdr1DBD-CYC8 efflux-inhibited sensitized strain, primary screen (AID 1298;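 active means RAM network inhibition above 8.4% in each of two replicates, 3 SD over the compound average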;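 further: 0% = DMSO untreated cells without growth and 100% = 10 µM 1-NA-PP1 full growth; higher means more yeast growth rescued from 5-FOA killing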). To be noted: S. cerevisiae cbk1-as DSE1-URA3 strain, 5-FOA growth OD615, 2 d; at 50 µM; stronger effect = higher value.
Where [16] appears, read: H69AR cells + 2 uM doxorubicin, measured here: viability with 2 uM doxorubicin, stronger effect = lower value.
Where [17] appears, read: H69AR cells, compound alone cytotoxicity.

Results filed as inconclusive are left out. The source made the active and inactive calls.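 How the source made its calls, unless noted: active means viability at or below 27.92% in each of two runs, the all-compound median minus 4 SD; inconclusive means no clear call, values can overlap the other calls; inactive means the rest.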

These results are taken from PubChem BioAssay.

Take `COc1ccccc1S(=O)(=O)Cc1ccc(C(=O)N2CCOCC2)o1`: the viability in test [1] was 113%; in test [3] it was 113% (inactive); in test [4], 105% (inactive); in test [5], 87.6% (inactive); in test [6] (setting [16]) it was 92.7%; in test [6] (setting [17]), 87.6%. In addition, the viability is 106% (inactive) in test [12] and 97.9% (inactive) in test [13]. The Her2 level in test [2] is 98.5% (inactive). Besides, the differential viability (reversal) in test [6] (H69AR cells + 2 uM doxorubicin) is -5.08% (inactive). Also, the inhibition in test [7] is -2.13% (inactive); in [8], 3.5% (inactive); in [14], 1.65% (inactive). The growth inhibition in [9] was 1.17% (inactive); in [10], -2.13% (inactive). Moreover, the viability increase in [11] is -2.08% (inactive). Also, the RAM network inhibition in test [15] is 0.78% (inactive).
In the case of `O=C(Nc1cccc2ccccc12)c1ccc(Br)o1`, the viability in [1] is 120%; in test [3] it was 120% (inactive); in [4] it was 87.1% (inactive); in [5] it was 84% (inactive); in [6] (setting [16]), 85.1%; in test [6] (setting [17]), 84%. In addition, the values for the viability in test [12] and in [13] were 94.3% (inactive) and 90.8% (inactive), respectively. Moreover, the Her2 level in test [2] was 88.5% (inactive). In addition, the differential viability (reversal) in test [6] (H69AR cells + 2 uM doxorubicin) is -1.12% (inactive). Besides, the inhibition in [7] was -3.25% (inactive); in test [8], -0.17% (inactive); in [14], 0.995% (inactive). Further, the results for the growth inhibition in test [9] and in test [10] were -10% (inactive) and 1.96% (inactive), respectively. Moreover, in test [11], the viability increase is -1.67% (inactive). Further, the RAM network inhibition in test [15] is 3.58% (inactive).
As to `O=C(c1cccs1)N1CCc2ccccc21`, the viability is 110% in [1]; 110% (inactive) in [3]; 83% (inactive) in test [4]; 94% (inactive) in test [5]; 79.5% in test [6] (setting [16]); 94% in test [6] (setting [17]). For the same molecule, the viability in [12] is 96.3% (inactive); in test [13], 95.8% (inactive). The Her2 level in test [2] is 82% (inactive). The differential viability (reversal) in test [6] (H69AR cells + 2 uM doxorubicin) was 14.6% (inactive). The inhibition was -5.47% (inactive) in [7], 0.97% (inactive) in test [8] and 1.48% (inactive) in test [14]. The growth inhibition in test [9] was 1.98% (inactive); in test [10], 1.57% (inactive). The viability increase in [11] is -1.9% (inactive). For the same molecule, the RAM network inhibition in test [15] was 1.66% (inactive).
Regarding `CCCOc1ccc2ccccc2c1/C=N/n1cnnc1`, the viability was 93% in [1]; 93% (inactive) in test [3]; 66.7% (inactive) in [4]; 72.3% (inactive) in test [5]; 69.2% in test [6] (setting [16]); 72.3% in test [6] (setting [17]). In addition, the viability was 92.4% (inactive) in [12] and 80.9% (inactive) in [13]. Besides, in [2], the Her2 level was 91% (inactive). The differential viability (reversal) in test [6] (H69AR cells + 2 uM doxorubicin) was 3.08% (inactive). Further, the inhibition in test [7] is -3.08% (inactive); in test [8], 2.67% (inactive); in test [14], -0.575% (inactive). The growth inhibition in test [9] was -0.81% (inactive); in test [10] it was 6.62% (inactive). For the same molecule, in test [11], the viability increase is -5.76% (inactive). The RAM network inhibition in test [15] is -1.74% (inactive).
As to `O=C1c2ccccc2C(Nc2ccc3c(c2)OCO3)N1Cc1ccc2c(c1)OCO2` (stereo not drawn), the viability in test [1] is 86%; in test [3], 86% (inactive); in [4], 50% (inactive); in test [5] it was 83.4% (inactive); in test [6] (setting [16]), 87.1%; in [6] (setting [17]), 83.4%. The viability in test [12] was 76.8% (inactive); in test [13], 70.1% (inactive). The Her2 level in [2] was 81.5% (inactive). For the same molecule, in [6] (H69AR cells + 2 uM doxorubicin), the differential viability (reversal) is -3.75% (inactive). The inhibition in test [7] was -0.27% (inactive); in [8], 1.83% (inactive); in test [14], 1.67% (inactive). For the same molecule, the growth inhibition was -0.885% (inactive) in [9] and -1.48% (inactive) in test [10]. The viability increase in test [11] was -0.78% (inactive). In test [15], the RAM network inhibition is 4.17% (inactive).
Turning to `CCN1CCN(C(c2cccs2)C(C)NC(=O)c2ccccc2)CC1` (stereo not drawn), the viability in test [1] is 92%; in test [3], 92% (inactive); in [4], 104% (inactive); in [5], 87.3% (inactive); in test [6] (setting [16]), 81.3%; in test [6] (setting [17]) it was 87.3%. Also, the viability in test [12] is 101% (inactive); in test [13], 105% (inactive). Further, the Her2 level in test [2] is 88% (inactive). Also, the differential viability (reversal) in test [6] (H69AR cells + 2 uM doxorubicin) was 6.01% (inactive). The inhibition in test [7] was -0.26% (inactive); in [8], 4% (inactive); in [14] it was -0.445% (inactive). The figures for the growth inhibition in [9] and in [10] were -5.51% (inactive) and 1.4% (inactive), respectively. Also, in test [11], the viability increase is -0.71% (inactive). For the same molecule, the RAM network inhibition in test [15] is 5.79% (inactive).
As for `CC1CCCCC1NC(=O)Cn1ncc2ccccc21` (stereo not drawn), the viability in test [1] was 104%; in test [3] it was 104% (inactive); in test [4] it was 82.1% (inactive); in [5], 90.4% (inactive); in [6] (setting [16]), 85.4%; in test [6] (setting [17]), 90.4%. Moreover, the figures for the viability in [12] and in [13] were 98.6% (inactive) and 95.7% (inactive), respectively. The Her2 level in test [2] was 104% (inactive). Besides, the differential viability (reversal) in test [6] (H69AR cells + 2 uM doxorubicin) was 4.98% (inactive). The figures for the inhibition in test [7], in [8] and in test [14] were -2.93% (inactive), 0.33% (inactive) and 1.98% (inactive), respectively. Further, the values for the growth inhibition in [9] and in test [10] were -12.1% (inactive) and -9.67% (inactive), respectively. Further, the viability increase in [11] was -1.21% (inactive). Further, the RAM network inhibition in test [15] was 0.04% (inactive).
As to `O=C1c2ccccc2S(=O)(=O)N1CC(O)Cn1c2ccccc2c2ccccc21` (stereo not drawn), the viability in test [1] is 90%; in test [3], 90% (inactive); in test [4], 73.2% (inactive); in test [5], 85% (inactive); in [6] (setting [16]), 87.6%; in test [6] (setting [17]), 85%. The viability in test [12] is 89.7% (inactive); in [13], 96.3% (inactive). In addition, in [2], the Her2 level is 96% (inactive). In addition, in test [6] (H69AR cells + 2 uM doxorubicin), the differential viability (reversal) is -2.51% (inactive). Also, the inhibition in test [7] is 99.3% (active); in [8] it was 94.7% (active); in test [14], 2.46% (inactive). In addition, the growth inhibition in [9] is -2.73% (inactive); in test [10] it was 9.13% (inactive). Besides, the viability increase in test [11] was -1.19% (inactive). The RAM network inhibition in test [15] is 0.57% (inactive).
Consider `CC(=O)C1=C(C)Nc2ncnn2C1c1cccc(OCc2ccccc2)c1` (stereo not drawn), for which the viability in test [1] is 102%; in [3] it was 102% (inactive); in test [4], 115% (inactive); in [5] it was 88.6% (inactive); in [6] (setting [16]), 94.2%; in test [6] (setting [17]) it was 88.6%. Moreover, the viability was 92.4% (inactive) in test [12] and 93.5% (inactive) in test [13]. Also, the Her2 level in [2] is 104% (inactive). For the same molecule, the differential viability (reversal) in test [6] (H69AR cells + 2 uM doxorubicin) is -5.64% (inactive). Further, the inhibition in test [7] is -4% (inactive); in test [8] it was 1.5% (inactive); in test [14] it was 1.94% (inactive). In addition, the growth inhibition was -3.25% (inactive) in test [9] and -0.16% (inactive) in test [10]. Further, in test [11], the viability increase is -0.76% (inactive). The RAM network inhibition in test [15] was 4.69% (inactive).
